# According to ChEMBL document CHEMBL1157539, “Thousands of chemical starting points for antimalarial lead identification” (Nature, 2010):
# How the values were obtained:
# Assay type in all cases: functional
# Plasmodium falciparum [1] = test: GSK_TCMDC: Inhibition of Plasmodium falciparum 3D7 in whole red blood cells, using parasite LDH activity as an index of growth. Test compounds present at 2uM
# Plasmodium falciparum [2] = test: GSK_TCMDC: Inhibition of Plasmodium falciparum Dd2 in whole red blood cells, using parasite LDH activity as an index of growth. Test compounds present at 2uM
# HepG2 = test: GSK_TCMDC: Percent inhibition of human HepG2 cell line. Test compounds present at 10uM.
SMILES,Inhibition (Plasmodium falciparum [1]),Inhibition (Plasmodium falciparum [2]),Inhibition (HepG2)
Cc1cc(C)c2nc(N3CCC(C(=O)NCCCN4CCC(N5CCCCC5)CC4)CC3)sc2c1,99%,34%,99%
Cc1cc(N[C@@H](Cc2ccccc2)C(=O)Nc2ccccc2)nc(NCCc2ccccn2)n1.O=C(O)C(F)(F)F,97%,50%,0%
CCCNCc1ccc(-c2ccc(CN(CCOC)C(=O)/C=C/c3ccccc3C)cc2)nc1.O=C(O)C(F)(F)F,95%,39%,13%
CC1(C)N=C(N)N=C(N)N1c1ccc(Oc2ccc(Cl)cc2)c(Cl)c1,97%,20%,13%
Cl.N#Cc1ccc2c(c1)CCN(CCC1CCC(NC(=O)c3cc4cccc(Cl)c4[nH]3)CC1)CC2 (stereo unspecified),99%,78%,34%
O=[N+]([O-])c1cccc(-c2nc(-c3ccc(Br)cc3)[nH]c2-c2ccc(Br)cc2)c1,99%,44%,6%
CN1CCCC(CN2CCN(Cc3ccc(-c4ccc(-c5nc6ccccc6[nH]5)s4)cc3)CC2)C1.O=C(O)C(F)(F)F (stereo unspecified),100%,100%,57%
CCN1CCN(c2cc(C)c3cc(NC(=O)c4cccc([N+](=O)[O-])c4)ccc3n2)CC1,99%,73%,74%
COc1ccc(-c2ccc(NC(=O)c3ccc(C#N)cc3)c(F)c2)cc1CN(C)CCN(C)C.O=C(O)C(F)(F)F,88%,0%,24%
Cc1cc(Cl)ccc1N(Cc1ccccc1)c1ccnc(Cl)n1,97%,98%,16%
Cc1ccc(CN2CCCN(Cc3cccc(NC(=O)c4cc5ccccc5s4)c3)CC2)cc1C.O=C(O)C(F)(F)F,92%,33%,44%
CCCCCCCOc1ccc(NC(=O)Nc2ccc(Cn3ncc(N4CCCNCC4)c(Cl)c3=O)cc2)cc1.O=C(O)C(F)(F)F,87%,28%,60%
Cn1cnc(CCNC(=O)c2ccc(-c3cccc(-c4nc5ccccc5[nH]4)c3)cc2)c1,93%,14%,1%
COc1cc(CN/C(=N/c2ccc(-c3ccccc3)cc2)Nc2ccc(C#N)cc2O)cc(OC)c1,95%,64%,0%
O=C(Nc1ccc(CN2CCOCC2)cc1)c1ccc(-c2ccc(Br)cc2)o1,92%,0%,3%
Br.CCCc1cc(C(C)=O)ccc1OCCCON1C(=N)N=C(N)NC1(C)C,96%,96%,61%
Cc1cc(C(=O)N[C@H]2CCN(Cc3ccc(OCCCN(C)C)cc3)C2)ccc1Br.O=C(O)C(F)(F)F,97%,62%,88%
O=C(Nc1ccc(CN2CCOCC2)cc1)c1ccc(-c2cc(Cl)ccc2Cl)o1,100%,13%,5%
COc1cc(NC(=O)/C=C/c2cccc3ccoc23)ccc1OCCN(C(C)C)C(C)C.Cl,90%,5%,22%

SMILES,Inhibition (Plasmodium falciparum [1]),Inhibition (Plasmodium falciparum [2]),Inhibition (HepG2)
CCNc1cc(C(=O)N[C@@H](Cc2ccccc2)[C@H](O)CNC(C)Cc2cccc(Cl)c2)cc(N2CCCCS2(=O)=O)c1.Cl (stereo partly specified),98%,77%,0%
COc1ccc(NC(=O)Nc2cccc(-c3cccc(-c4nc5cc(F)ccc5[nH]4)c3)c2)cc1,99%,39%,59%
CCOC(=O)c1c(NC(=O)c2ccccc2)sc2c(O)c(CNC3CCCCC3)ccc12,99%,98%,6%
FC(F)(F)c1cc(C(F)(F)F)c2cc(CNCCCNc3nc4ccccc4[nH]3)[nH]c2c1,100%,99%,99%
Cc1cc(=NN=Cc2ccccc2Cl)c2ccc(F)cc2[nH]1,100%,100%,6%
Cc1ccc2c(Cc3cnc(N)nc3N)cc(C)c(N)c2n1.Cl,91%,92%,0%
CCc1cn2c3c(cc(C(=O)N[C@@H](Cc4ccccc4)[C@H](O)CNC4CCCC4)cc13)N(C)S(=O)(=O)CC2,100%,99%,6%
Cc1nn(-c2ccccc2)c2nc(-c3ccccc3)cc(C(=O)N3CCOCC3)c12,93%,67%,6%
Cc1cc(N(C)C2CCN(C)C2)nc(Nc2ccc(Cl)cc2)n1 (stereo unspecified),100%,88%,8%
N#Cc1ccc(-c2ccc(C(=O)NCCCCN3CC=C(c4ccc5c(c4OCC4CC4)CCCC5)CC3)cc2)cc1,100%,83%,22%
Br.Cc1ccccc1OCCCON1C(=N)N=C(N)NC1(C)C,95%,97%,66%
CC(=NNC(=N)N)c1ccc2c(c1)Cc1ccccc1-2.Cl,100%,10%,44%
Cc1[nH]c(C)c(-c2ccc(OCc3cccc(C(F)(F)F)c3)nc2)c(=O)c1Br,99%,97%,37%
O=c1cc(NCCCNCc2[nH]c3cc(Cl)ccc3c2Cl)[nH]c2ccccc12,91%,1%,5%
N#Cc1ccc2[nH]cc(CN3CCC4(CC3)CN(CCNCc3ccccc3)C(=O)O4)c2c1.O=C(O)C(F)(F)F,100%,0%,0%
COc1ccc(CN(C)Cc2cc(C(C)C)c(C)cc2O)cc1F,98%,98%,1%
COc1ccc(C2CC(c3cccs3)=NN2C(=O)c2ccccc2)cc1OC (stereo unspecified),99%,83%,5%
Cc1[nH]c(C)c(-c2ccc(OCc3cc(C(F)(F)F)cc(C(F)(F)F)c3)nc2)c(=O)c1Br,98%,96%,28%
COc1ccc(NS(=O)(=O)c2ccc(C(=O)Nc3ccc(C(F)(F)F)cc3)cc2)cc1N1CCN(CC2CC2)CC1.O=C(O)C(F)(F)F,92%,0%,15%

SMILES,Inhibition (Plasmodium falciparum [1]),Inhibition (Plasmodium falciparum [2]),Inhibition (HepG2)
CC[C@H](NC(=O)c1c(CN2CCC(N3CCCCC3)CC2)c(-c2ccccc2)nc2c(Cl)c(O)ccc12)c1ccccc1.Cl,100%,66%,0%
NCC1CCCN1Cc1ccc(-c2cccc(-c3nc4cc(F)ccc4[nH]3)c2)cc1.O=C(O)C(F)(F)F (stereo unspecified),100%,31%,38%
O=C(NCCCCN1CCC(c2c[nH]c3ccccc23)CC1)c1sc(-c2ccc(C(F)(F)F)cc2)nc1CO,94%,3%,34%
COC(=O)CNC(c1ccccc1)c1cc(Br)ccc1NC(=O)c1ccccc1Br (stereo unspecified),99%,77%,10%
COc1ccc(NC(=O)/C=C/c2ccccc2Cl)cc1OCCN1CCC(NC2CC2)CC1,100%,66%,23%
O=C(Nc1ccc(Cl)cc1)N(CC1CC2CCC(C1)N2Cc1ccc(C(F)(F)F)cc1)c1ccc(N2CCOCC2)c(F)c1 (stereo unspecified),85%,36%,31%
COc1ccc2ncc(F)c(CCN3CCC(NCc4cc5c(cn4)OCCS5)CC3)c2c1.Cl,89%,40%,4%
CCNc1cc(C(=O)N[C@@H](Cc2ccccc2)[C@H](O)CNC2(CC)CCCCC2)cc(N2CCCCS2(=O)=O)c1.Cl,98%,98%,3%
CCCCCN1CCC(NC(=O)c2ccc(C(=O)Nc3ccc(C(C)C)cc3)cc2)C1.O=C(O)C(F)(F)F (stereo unspecified),95%,17%,38%
COc1ccc(NC(=O)[C@H](Cc2ccccc2)Nc2nc(NCCN3CCCC3)ncc2C)cc1.O=C(O)C(F)(F)F,89%,9%,26%
O=C(NCCCCN1CCN(CC=Cc2ccccc2)CC1)c1ccc(NC(=O)c2cc(Cl)cc(Cl)c2)cc1,100%,63%,26%
Cn1cccc1CCNCc1ccc(-c2cccc(-c3nc4cc(F)ccc4[nH]3)c2)cc1.O=C(O)C(F)(F)F,93%,43%,0%
O=C(N[C@H]1CCN(Cc2ccc(OC3CCN(Cc4ccccc4)CC3)c(Cl)c2)C1)c1ccc(Cl)c(Cl)c1.O=C(O)C(F)(F)F,99%,11%,59%
CC(C)CN(C)Cc1ccc(-c2ccc(-c3nc4ccccc4[nH]3)s2)cc1,97%,76%,8%
CNC(=O)c1ccccc1Nc1nc(Nc2ccc(N3CCN(C)CC3)nc2)ncc1C.Cl,92%,50%,75%
CCCCNc1c(CC)c(C)c(C#N)c2nc3ccccc3n12,100%,100%,3%
O=C(C=Cc1ccc(Cl)c(Cl)c1)NCCCCCN1CCCC(CCCNC(=O)C2CC2c2ccccc2)C1 (stereo unspecified),85%,5%,48%
FC(F)(F)Oc1cccc(CNc2noc(-c3sccc3Br)n2)c1,100%,97%,0%
CO/C(=C\C=C\c1cc2cc(Cl)c(Cl)cc2[nH]1)C(=O)NCCCN1CCCC[C@@H]1C,99%,83%,33%
